Screens as filed in PubChem BioAssay.
RN4220 kill: growth inhibition of S. aureus RN4220, primary screen, OD600 | 16 h | inhibition, % (test concentration not listed) | actives 0.33% (n = 330,000) | AID 1259311, 2017; in the data active means inhibition above about 85%
ugtP null kill: growth inhibition of ugtP-null S. aureus, primary screen, RN4220 ugtP deletion, OD600. actives 0.54% (n = 330,000). growth inhibition, % (no concentration beside the values). 16 h; in the data active means growth inhibition above about 68%
PfHsp40 yeast: rescue of yeast from PfHsp40 toxicity, primary screen, S. cerevisiae, ATP luminescence; actives 0.68% (n = 340,000); growth rescue, % at 12.5 µM; S. cerevisiae expressing PfHsp40, growth rescue; in the data active means growth rescue above about 28%, passing the limit was not always enough; inconclusive means no clear call, values can overlap the other calls;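 further: yeast W303a lacking pdr1 and pdr3 grown in galactose medium; growth measured after three days at 30 °C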
PrP UTR inh: inhibition of PrP 5' UTR reporter expression; actives 0.35% (n = 340,000); inhibition, % (no concentration beside the values); cell-based PrP 5' UTR mRNA reporter, plate reader; in the data active means inhibition above about 52%
TcdB inh: TcdB glycohydrolase inhibitors, primary screen, biochemical, single point, plate reader; Toxin B (Clostridioides difficile), P18177; TcdB glycohydrolase enzymatic assay; inhibition, % at 9.99 µM; actives 0.24% (n = 350,000); in the data active means inhibition above about 10%
Each line names hits and unclear results; the compound was inactive in the other large screens. Hits are enriched below; roughly 1.2% of the tested compounds scored in any of these assays.

CC1(C)O[C@@H]2[C@H](O1)[C@@H](COS(=O)(=O)O)O[C@H]2n1c(=S)[nH]c2c(=O)[nH]c(N)nc21	TcdB inh 11.6 (no result: RN4220 kill, ugtP null kill)
NC(=O)c1oc2ccccc2c1NC(=O)c1ccc([N+](=O)[O-])o1	RN4220 kill 100.0, ugtP null kill 100.4
COc1ccc(NC(=O)Nc2ccc3c(c2)CC(=O)N([C@H](C)CO)C[C@@H](C)[C@@H](CN(C)Cc2ccc(-c4ccccc4)cc2)O3)cc1	none (no result: RN4220 kill, ugtP null kill, PfHsp40 yeast, PrP UTR inh)
NNC(=O)C(=NNc1ccccc1)S(=O)(=O)c1ccc(Cl)cc1	none (no result: PfHsp40 yeast, PrP UTR inh, TcdB inh)
COc1ccc(/C=N/Nc2ccc([N+](=O)[O-])cc2)cc1O	PfHsp40 yeast 41.5 (no result: RN4220 kill, ugtP null kill)
Cc1ccccc1-c1nc2cc(N)ccc2o1	none
COc1ccc([Si](C)(C)[C@@H]2[C@@H](CCO)O[C@]3(C(=O)N(Cc4cccc(NC(C)=O)c4)c4ccccc43)[C@H]2C)cc1	none (no result: RN4220 kill, ugtP null kill, PfHsp40 yeast, PrP UTR inh)
COCCNC(=S)NN=C(C)c1ccccc1O	none (no result: PfHsp40 yeast, PrP UTR inh, TcdB inh)
CC(=NNC(=O)c1cccnc1)c1ccc(OC2OCCOC2Oc2ccc(C(C)=NNC(=O)c3cccnc3)cc2)cc1 (stereo not drawn)	none (no result: PfHsp40 yeast, PrP UTR inh, TcdB inh)
CC1OC(OC2C(=O)c3c(O)cc(O)cc3OC2c2ccc(O)c(O)c2)C(O)C(O)C1O (stereo not drawn)	none (no result: PfHsp40 yeast, PrP UTR inh, TcdB inh)
C[C@@H](NC(=O)[C@H]1[C@H](CO)[C@H]2Cn3c(cccc3=O)[C@H]2N1CCC(F)(F)F)c1ccccc1	none (no result: RN4220 kill, ugtP null kill, PfHsp40 yeast, PrP UTR inh)
CCOC(=O)CSc1nc(C(C)C)nc2sc(C)c(C)c12	ugtP null kill 88.6
CC(C)(C)N/N=C1\CC(c2ccccc2)Oc2ccccc21 (stereo not drawn)	none (no result: RN4220 kill, ugtP null kill, TcdB inh)
C=CC[C@@H](Cc1ccc(F)cc1)C(=O)OC[C@H]1CCCN1C(=O)[C@@H](CC=C)CC(=O)N[C@H](CO)Cc1ccccc1	none (no result: RN4220 kill, ugtP null kill)
CNC[C@@H]1Oc2ccc(NS(=O)(=O)c3ccc(F)cc3)cc2CC(=O)N([C@@H](C)CO)C[C@H]1C	none (no result: RN4220 kill, ugtP null kill, PfHsp40 yeast, PrP UTR inh)
O=C(CCC(=O)Nc1ccc(F)cc1)NN=Cc1ccc(O)cc1O	none (no result: PfHsp40 yeast, PrP UTR inh, TcdB inh)
Clc1ccc(CSc2nnc(-c3ccc4c(c3)OCO4)o2)cc1	none (no result: TcdB inh)
Cc1cc(C)cc(NC(=O)c2ccc([N+](=O)[O-])o2)c1	RN4220 kill 93.3, ugtP null kill 94.1
COc1ccc(/C=C2/SC(=O)N(NS(=O)(=O)c3ccccc3)C2=S)cc1OC	PfHsp40 yeast 35.2
O=C(O)/C=C/C(=O)c1ccc2c(c1)CCc1ccccc1-2	PfHsp40 yeast 429.6 (no result: RN4220 kill, ugtP null kill)
O=C(Nc1cc(Cl)ccc1-n1cncn1)c1ccc([N+](=O)[O-])s1	ugtP null kill 100.5 (no result: TcdB inh)
O=C(NNC(=O)c1ccc([N+](=O)[O-])o1)c1ccccc1	ugtP null kill 98.8 (no result: TcdB inh)
Cc1ccc(/C=C(\C#N)C(=O)NCC2CCCO2)o1 (stereo not drawn)	PfHsp40 yeast inconclusive
CNC(=O)NC(=O)CSc1ccc(S(=O)(=O)N2CCOCC2)cn1	PfHsp40 yeast 33.1
C[C@@H]1CN([C@H](C)CO)C(=O)Cc2cc(NC(=O)Cc3ccccc3)ccc2O[C@H]1CN(C)C(=O)Nc1ccc2c(c1)OCO2	none (no result: RN4220 kill, ugtP null kill, PfHsp40 yeast, PrP UTR inh)
CCOc1cc(C=O)c(Br)cc1OC1CCCC1	ugtP null kill 87.2 (no result: TcdB inh)
Cc1c(CCC(=O)O)c(=O)oc2c(C)c3occ(-c4ccc(Cl)cc4)c3cc12	RN4220 kill 96.4, ugtP null kill 100.7
Cn1c(-c2ccccc2F)cc2onc(-c3ccccc3)c2c1=O	none
Cc1cc(C(=O)CSc2nnnn2-c2ccccc2)c(C)n1-c1ccc2c(c1)OCO2	TcdB inh 11.3 (no result: RN4220 kill, ugtP null kill)
COc1cc(/C=C2\SC(=S)N(NS(=O)(=O)c3ccccc3)C2=O)cc(OC)c1OC	PfHsp40 yeast 41.0
O=S(=O)(NCC1CCCO1)c1ccc(Br)cc1 (stereo not drawn)	PfHsp40 yeast 34.7
CC(C)(C)NN=C1CC(c2ccccc2)Oc2ccccc21 (stereo not drawn)	ugtP null kill 93.6 (no result: PfHsp40 yeast, PrP UTR inh, TcdB inh)
O=C1CC(c2ccccc2)(c2ccccc2)c2ccccc21	none
C[C@@H]1CN([C@H](C)CO)C(=O)c2cc(NC(=O)Nc3ccc(C(F)(F)F)cc3)ccc2O[C@@H](C)CCCCO[C@@H]1CN(C)C(=O)Cc1ccccc1	none (no result: RN4220 kill, ugtP null kill, PfHsp40 yeast, PrP UTR inh)
C=CCC[C@@H](Cc1ccc(F)cc1)C(=O)OC[C@H]1CCCN1C(=O)[C@@H](CC=C)CC(=O)N[C@H](CO)Cc1ccccc1	PfHsp40 yeast 38.6 (no result: RN4220 kill, ugtP null kill)
C=CC[C@@H](Cc1ccc(F)cc1)C(=O)OC[C@H]1CCCN1C(=O)[C@@H](CC=C)CC(=O)N[C@@H](CO)Cc1ccccc1	PfHsp40 yeast 32.4
Cc1ccc(-c2ccc3c(c2)O[C@H](CN(C)S(C)(=O)=O)[C@H](C)CN([C@@H](C)CO)S3(=O)=O)cc1	none (no result: RN4220 kill, ugtP null kill, PfHsp40 yeast, PrP UTR inh)
O=C(Nc1ccc(F)cc1)N1CCCCN2[C@H](C1)[C@H](c1ccc(-c3ccccc3F)cc1)[C@@H]2CO	none (no result: RN4220 kill, ugtP null kill, PfHsp40 yeast, PrP UTR inh)
COc1ccc2c(c1)S/C(=C\C(=O)c1ccncc1)N2C	PfHsp40 yeast 174.5 (no result: RN4220 kill, ugtP null kill, TcdB inh)
COc1ccc(C(=O)c2c(C(F)(F)F)oc3c2C(=O)c2ccccc2C3=O)cc1OC	PfHsp40 yeast 60.4 (no result: TcdB inh)
O=C(NCc1ccc2c(c1)OCO2)C1CCCN(S(=O)(=O)c2cccc3nonc23)C1 (stereo not drawn)	none (no result: TcdB inh)
Cc1ccc(C)c(-c2nnc(NC(=O)C3=COCCO3)o2)c1	none
Oc1ccccc1-[n+]1c(-c2ccccc2)cc(-c2ccccc2)c(O)c1-c1ccccc1	PfHsp40 yeast 42.2
O=P(Nc1ccccc1)(Nc1ccccc1)c1ccccc1	PfHsp40 yeast 43.0
CN1C(=O)CSc2ccc(NC(=O)N3CCc4ccccc43)cc21	TcdB inh 16.5
C[C@@H]1CN([C@H](C)CO)C(=O)c2cccc(NC(=O)Nc3ccc(F)cc3)c2O[C@H]1CN(C)Cc1ccc2c(c1)OCO2	none (no result: RN4220 kill, ugtP null kill, PfHsp40 yeast, PrP UTR inh)
O=C(NC1CCCCC1)[C@@H]1[C@@H](CO)[C@@H]2Cn3c(cccc3=O)[C@H]1N2CC1CCCCC1	none (no result: RN4220 kill, ugtP null kill, PfHsp40 yeast, PrP UTR inh)
Cc1ccc(C(=O)NC(=O)OCCn2c(C)cnc2[N+](=O)[O-])cc1	TcdB inh 14.5
CCOc1ccc(-c2cc(C)[n+](CCc3ccc(OC)c(OC)c3)c(-c3ccc(OCC)cc3)c2)cc1	RN4220 kill 100.2, ugtP null kill 100.4 (no result: PrP UTR inh)
COc1ccc2cnn(-c3ccccc3C)c(=O)c2c1OC	PfHsp40 yeast 136.0 (no result: TcdB inh)
CCCCCCCCCCCC(=O)NC(C(=O)O)C(O)c1ccccc1 (stereo not drawn)	PfHsp40 yeast 59.5
C[C@@H]1CCCCO[C@H](CN(C)C(=O)c2ccccc2)[C@@H](C)CN([C@H](C)CO)C(=O)c2cc(N(C)C)ccc2O1	none (no result: RN4220 kill, ugtP null kill, PfHsp40 yeast, PrP UTR inh)
Cc1ccccc1-n1c(C)cc(/C=C(\C#N)C(=O)NCC2CCCO2)c1C (stereo not drawn)	PfHsp40 yeast 30.3 (no result: TcdB inh)
CC(C)C1/C(=N/O)CC(c2ccccc2)NC1c1ccccc1 (stereo not drawn)	PfHsp40 yeast 49.3 (no result: RN4220 kill, ugtP null kill)
Cc1ccc(S(=O)(=O)Nc2ccc3c(c2)C(=O)N([C@H](C)CO)C[C@@H](C)[C@H](CN(C)C(=O)Nc2ccc(F)cc2)O3)cc1	none (no result: RN4220 kill, ugtP null kill, PfHsp40 yeast, PrP UTR inh)
C=CCC[C@@H](Cc1ccc(F)cc1)C(=O)OC[C@@H]1CCCN1C(=O)[C@H](CC=C)CC(=O)N[C@H](CO)Cc1ccccc1	PfHsp40 yeast 45.4 (no result: RN4220 kill, ugtP null kill)
COc1ccc2cnn(-c3ccccc3)c(=O)c2c1OC	PfHsp40 yeast 65.5 (no result: TcdB inh)
CCCNC(=O)C[C@H]1CC[C@@H]2[C@H](COc3ccc(NC(=O)Cc4ccccc4)cc3C(=O)N2C)O1	none (no result: RN4220 kill, ugtP null kill, PfHsp40 yeast, PrP UTR inh)
C#CCNS(=O)(=O)c1ccc(F)cc1Br	none
Cc1ccc(C)c(-c2nnc(NC(=O)c3ccc([N+](=O)[O-])o3)o2)c1	ugtP null kill 90.0
